In PubChem BioAssay AID687001 (Broad Institute, 2013) one finds outcome data, which are given here for 86 compounds.

This assay concerns the target Protein S100-A4 (Homo sapiens) (UniProt P26447). Kind of assay: S100A4-myosin IIA binding inhibitor potency, dose response, biochemical, fluorescence polarization, cherry-picked hits (AID 687001).

Results with a measured potency or affinity are listed apart. Activity calls are given as the source filed them.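 How the source made its calls: active means signal-lowering compounds whose fitted half-maximal concentration is at or below twice the top tested dose in every run; inconclusive means runs disagree, flat 30 to 70% inhibition, or poor curve fit; inactive means the rest.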

Chain of Protein S100-A4 (Homo sapiens) (P26447 whole entry, looked up): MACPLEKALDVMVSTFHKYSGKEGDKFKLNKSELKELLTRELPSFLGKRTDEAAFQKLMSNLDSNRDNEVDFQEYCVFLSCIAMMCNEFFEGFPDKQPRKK

On to `CCCNC(=O)N1C[C@H](O)COC[C@@H]2O[C@H](CC(=O)N[C@H]3CCN(Cc4ccccc4)C3)CC[C@H]21`, for which the compound was classed as inactive.
The same measure for `O=C(c1cccc(F)c1)N1CC[C@H]2[C@H](CO)Nc3ccc(-c4ccc(F)cc4)cc3[C@H]21`: “inactive”.
The value for `O=C(C[C@H]1CC[C@H]2NC[C@H](O)COC[C@@H]2O1)NCCN1CCCCC1` was “inactive”; that for `O=C(c1ccncc1)N1C[C@@H]2[C@H](c3ccccc31)[C@@H](CO)N2C(=O)CN1CCOCC1` was “inactive”; that for `Cc1cc(C)nc(NC(=O)CCN2C(=O)c3ccccc3S2(=O)=O)n1` was “inactive”.
The value for `CC(C)(O)C#Cc1ccc([C@H]2[C@H](CO)N3CCCCN(C(=O)c4ccc(F)cc4)C[C@@H]23)cc1` was “inactive”; that for `Cc1ccc(S(=O)(=O)N[C@H]2C=C[C@H](CC(=O)O)O[C@@H]2CO)cc1` was “inactive”; that for `Cc1ccc(S(=O)(=O)NCc2ccccc2)cc1C(=O)NCC1CCCO1` (stereo unspecified) was “inactive”.
As to `COc1ccc(CN2C[C@H](O)COC[C@@H]3O[C@@H](CC(=O)N(C)C)CC[C@H]32)cc1`, the call was inactive.
The value for `COC(=O)c1cccc(NC(=O)c2ccc3c(c2)C(=O)N(Cc2cccnc2)C3=O)c1` was “inactive”; that for `O=C(c1cc2c(s1)-c1ccccc1S(=O)(=O)C2)N1CCN(Cc2ccccc2)CC1` was “inactive”; that for `COc1ccc2c3c([nH]c2c1)[C@H](CO)N(S(C)(=O)=O)CC31CN(CC2CCOCC2)C1` was “inactive”.
For `NC(=O)NC(Cc1ccccc1)C(=O)NCCCSc1ccccc1` (stereo unspecified), the compound was classed as inactive.
The value for `O=C(C[C@@H]1C[C@H]2c3cc(NS(=O)(=O)c4ccccc4)ccc3O[C@H]2[C@@H](CO)O1)N1CCOCC1` was “inactive”.
The same measure for `C[C@H]1CCCCO[C@H](CN(C)C(=O)c2ccccc2)[C@@H](C)CN([C@@H](C)CO)C(=O)c2cc(NC(=O)NC3CCCCC3)ccc2O1`: “inactive”.
The same measure for `COc1ccc(S(=O)(=O)Nc2cccc3c2O[C@@H](CN(C)S(=O)(=O)c2c(C)noc2C)[C@H](C)CN([C@@H](C)CO)C3=O)cc1`: “inactive”; for `COc1cc(O)c(C(=O)O)c(CCc2ccccc2)c1`: “inactive”; for `C[C@H]1CN([C@@H](C)CO)C(=O)c2cc(-c3cccc(C#N)c3)cnc2O[C@@H]1CN(C)Cc1cccnc1`: “inactive”.
`S=c1[nH]nc(Nc2cccc3ccccc23)s1`: the compound was classed as inactive.
The value for `C[C@H](CO)N1C[C@H](C)[C@@H](CN(C)Cc2ccc(C(=O)Nc3ccccc3N)cc2)Oc2c(NC(=O)C3CCCCC3)cccc2C1=O` was “inactive”; that for `CSc1cccc(NC(=O)C2CCN(S(=O)(=O)c3ccc4c(c3)NC(=O)CO4)CC2)c1` was “inactive”; that for `COc1ccc(Cl)cc1-c1cc(C(=O)N[C@H](C)c2ccccc2)[nH]n1` was “inactive”.
The value for `O=C(O)c1cccc(C(=O)O)c1S(=O)Cc1ccccc1` (stereo unspecified) was “inactive”.
The value for `Cc1ccc(C2=N/C(=C\c3ccc(F)cc3)C(=O)N2)cc1` was “inactive”; that for `Cn1nc(C(F)(F)F)c(-c2ccc(Br)cc2)c1NC(=O)C1CCC1C(=O)O` (stereo unspecified) was “inactive”; that for `CNS(=O)(=O)c1ccc2c(c1)[nH]c(=S)n2C` was “inactive”.
For `Cc1cccc(NS(=O)(=O)c2c(C(=O)N3CCOCC3)c(C)n(C)c2C)c1C`, the compound was called inactive.
The same measure for `Cn1c(=O)[nH]c2c(nc(-c3ccc(Cl)cc3)n2C)c1=O`: “inactive”; for `CO[C@H]1CN(C)C(=O)c2cc(NC(C)=O)ccc2OC[C@H](C)N(Cc2ccccn2)C[C@H]1C`: “inactive”; for `O=C(O)COCC(=O)Nc1ccc(-n2nc(C(F)(F)F)cc2-c2cccs2)cc1`: “inactive”.
The same measure for `C[C@@H]1CCCCO[C@@H](CN(C)C(=O)C2CCCCC2)[C@@H](C)CN([C@H](C)CO)C(=O)c2cc(NC(=O)CCCCCC(=O)Nc3ccccc3N)ccc2O1`: “inactive”.
The same measure for `C[C@@H]1CN([C@H](C)CO)C(=O)c2cc(NS(=O)(=O)c3ccc(F)cc3)ccc2O[C@@H](C)CCCCO[C@@H]1CN(C)C(=O)NC1CCCCC1`: “inactive”; for `COc1ccccc1-c1ccc2c(c1)O[C@H](CN(C)C(C)=O)[C@@H](C)CN([C@@H](C)CO)S2(=O)=O`: “inactive”.
On to `Cc1cc2cc(CNC(=O)Nc3cccc(Cl)c3)ccc2n1C`, for which the compound was classed as inactive.
The same measure for `COc1ccc(N(CC(=O)NC2CCCCC2)C(=O)CNC(=O)c2cccs2)cc1OC`: “inactive”; for `CC1(C)CC2CC(C)(CN2/C=N/c2sc3c(c2C#N)CC(C)(C)NC3(C)C)C1` (stereo unspecified): “inactive”.
In the case of `Cc1ccc(S(=O)(=O)Nc2ccc(O)c3ccccc23)c(C)c1`, the outcome was inactive.
The same measure for `COc1ccc(CN(C)C(=O)Cc2ccc(S(=O)(=O)N3CCOCC3)s2)cc1OC`: “inactive”.
On to `C[C@H]1CN([C@@H](C)CO)C(=O)c2cc(C#CC3CCCCC3)cnc2O[C@H]1CN(C)Cc1cncnc1`, for which the call was inactive.
The value for `CO[C@H]1CN(C)C(=O)c2ccc(NC(=O)C3CCCCC3)cc2OC[C@@H](C)N(Cc2nccs2)C[C@@H]1C` was “inactive”; that for `Cc1cc(OCC(=O)NCCc2c[nH]c3ccccc23)c2c(C)cc(=O)oc2c1` was “inactive”; that for `C[C@@H]1CN([C@@H](C)CO)C(=O)c2cccc(NS(=O)(=O)c3ccc(F)cc3)c2O[C@H]1CN(C)C(=O)NC1CCCCC1` was “inactive”.
The value for `C[C@@H]1CN([C@@H](C)CO)C(=O)c2cc(NC(=O)c3ccncc3)ccc2O[C@@H]1CN(C)Cc1ccncc1` was “inactive”; that for `CN(C)S(=O)(=O)c1ccc(NC(=O)CN2CCN(c3ccccn3)CC2)cc1` was “inactive”; that for `COc1cc(OC)cc(C(=O)N2CCCc3ccccc32)c1` was “inactive”.
The value for `COc1cccc(CN2CC3(CN(C)C3)c3c([nH]c4cc(OC)ccc34)[C@@H]2CO)c1` was “inactive”; that for `Cc1ccc(CN2C(=O)CSCC2(C)C(=O)Nc2c(C)cccc2C)cc1` (stereo unspecified) was “inactive”.
With `COc1ccc(CNC(=O)CN(C(=O)CCC(=O)Nc2ccccn2)c2ccc(C)cc2)cc1`, the compound was called inactive.
As to `O=C(Nc1ccccc1)N1CCCCN2[C@H](CO)[C@H](c3ccc(C#Cc4ccccn4)cc3)[C@H]2C1`, the call was inactive.
The value for `COc1cc2cnc(-c3ccccc3F)cc2cc1OC` was “inactive”; that for `C[C@@H]1CN([C@H](C)CO)C(=O)Cc2cc(NS(=O)(=O)c3ccccc3)ccc2O[C@@H]1CN(C)Cc1ccccc1` was “inactive”.
Take `COc1cccc(NC(=O)N[C@@H]2C=C[C@@H](CC(=O)NCc3ccncn3)O[C@@H]2CO)c1`: the compound was classed as inactive.
The same measure for `CO[C@H]1CN(C)C(=O)c2cc(NC(=O)Nc3ccc4c(c3)OCO4)ccc2OC[C@@H](C)NC[C@@H]1C`: “inactive”; for `CC(C)n1nccc1N(Cc1ccc(C#N)cc1)S(=O)(=O)c1ccccc1`: “inactive”; for `Cc1nn(-c2ccc(N3CCOCC3)nn2)c(C)c1CCC(=O)N1CCN(C)CC1`: “inactive”.
With `COCC(=O)N[C@H]1C=C[C@@H](CC(=O)OC)O[C@@H]1CO`, the compound was called inactive.
For the compound `O=C1CCc2cc(S(=O)(=O)N3CCCCC3)cc3c2N1CCC3`, the compound was classed as inactive.
The value for `COC(=O)c1c(NC(=O)CCN2CCOCC2)sc2c1CCCC2` was “inactive”; that for `O=S(=O)(Nc1ccc(N2CCCCC2)cc1)c1ccc(F)cc1` was “inactive”; that for `COCC(=O)N1C[C@H]2[C@@H](c3ccccc31)[C@@H](CO)N2C(=O)Nc1ccccc1F` was “inactive”.
The same measure for `C(=Cc1nc2ccccc2o1)c1ccc2c(c1)OCO2`: “inactive”; for `CC1CCN(C(=O)c2[nH]cnc2C(=O)N[C@@H](C)C(=O)OCc2ccccc2)CC1`: “inactive”.
The same measure for `CO[C@@H]1CN(C)C(=O)c2ccc(NC(C)=O)cc2OC[C@H](C)N(Cc2cc(F)ccc2F)C[C@@H]1C`: “inactive”; for `CC1NC2(C(=O)N(Cc3ccccc3)c3ccccc32)C2C(=O)N(c3ccccc3)C(=O)C12` (stereo unspecified): “inactive”; for `CC(NC(=O)c1ccccc1F)c1nnc(SCC(=O)Nc2nnc(C3CC3)s2)n1C` (stereo unspecified): “inactive”.
In the case of `O=C(Cn1cc(COc2ccc3ccc(=O)oc3c2)nn1)c1ccc(O)cc1`, the result was inactive.
The value for `COc1ccc(C(=O)OCc2nnc(-c3ccccc3)o2)cc1S(=O)(=O)N1CCOCC1` was “inactive”; that for `CN(C)CCCNC(=O)C[C@@H]1CC[C@H]2[C@@H](COC[C@@H](O)CN2Cc2ccc(Cl)c(Cl)c2)O1` was “inactive”; that for `Cc1cc(C)cc(OCC(=O)OCC(=O)N2CCc3ccccc32)c1` was “inactive”.
The value for `CN(CCC#N)C(=O)COC(=O)[C@H](Cc1ccccc1)N1C(=O)c2ccccc2C1=O` was “inactive”; that for `COc1cc(/C=C2\SC(=S)N(NC(=O)c3cccc(O)c3)C2=O)ccc1O` was “inactive”; that for `CC(NC(=O)C(=O)NCc1cccs1)c1ccccc1` (stereo unspecified) was “inactive”.
The same measure for `CCOC(=O)Cc1csc(NC(=O)c2c(-c3ccccc3)noc2C)n1`: “inactive”; for `Cn1cnc(CCNC(=O)C[C@@H]2CC[C@H]3[C@@H](COC[C@@H](O)CN3C(=O)C3CC3)O2)c1`: “inactive”.
Consider `CC(C)(C)c1cc(CCC(=O)N2CCC2)cc(C(C)(C)C)c1O`, for which the result was inactive.
The value for `O=C(/C=C/c1cccc(Cl)c1)NCCCN1CCOCC1` was “inactive”; that for `CC(C(=O)NC1CCCCC1)N1C(=O)c2cccc3cccc1c23` (stereo unspecified) was “inactive”.
The value for `C[C@H](CO)N1C[C@H](C)[C@@H](CN(C)S(=O)(=O)c2cccs2)OCCCC[C@H](C)Oc2ccc(NS(C)(=O)=O)cc2C1=O` was “inactive”; that for `CCCCN(CC(=O)NC1CCCC1)C(=O)C(=O)Nc1ccc2c(c1)OCCO2` was “inactive”.
The same measure for `CC(C)[C@@H]1C=C(C(=O)O)O[C@H](OCCCCO)C1`: “inactive”; for `C[C@@H]1CN([C@@H](C)CO)C(=O)c2cc(C#Cc3ccccc3)cnc2O[C@H]1CN(C)C(=O)c1ccccc1F`: “inactive”.
Consider `CCOC(=O)c1cc(C)sc1/N=C/C1C(=O)CCCC1=O`, for which the outcome was inactive.
Turning to `C[C@H](CO)N1C[C@H](C)[C@H](CN(C)C)Oc2cc(C3=CCCC3)ccc2S1(=O)=O`, the result was inactive.
The value for `C[C@H](CO)N1C[C@H](C)[C@H](CN(C)CC2CC2)OCc2ccccc2-c2c(n(C)c3ccccc23)C1=O` was “inactive”; that for `Cc1ccc(S(=O)(=O)Nc2ccc3c(c2)C(=O)N([C@@H](C)CO)C[C@@H](C)[C@@H](CN(C)S(=O)(=O)c2cn(C)cn2)OCCCC[C@@H](C)O3)cc1` was “inactive”; that for `CCOC(=O)[C@]12CCC=C1N(Cc1ccc3c(c1)OCO3)C(=O)[C@H](CC(=O)NCc1cccc(C(F)(F)F)c1)C2` was “inactive”.
